# Experiments:
# Conditions in all cases: concentration: 1 μM,replicates: in singlicate; n = 1
# AAK1 = tested on: AAK1
# ABL1-nonphosphorylated = tested on: ABL1-nonphosphorylated
# ABL1-phosphorylated = tested on: ABL1-phosphorylated
# ABL2 = tested on: ABL2
# ACVR1B = tested on: ACVR1B
# ACVR1 = tested on: ACVR1
# ACVR2A = tested on: ACVR2A
# ACVR2B = tested on: ACVR2B
# ACVRL1 = tested on: ACVRL1
# ADCK3 = tested on: T1, ADCK3
# T1 construct: gene CABC1
# ADCK4 = tested on: ADCK4
# AKT1 = tested on: AKT1
# AKT2 = tested on: AKT2
# AKT3 = tested on: AKT3
# ALK = tested on: ALK
# AMPK-alpha1 = tested on: T2, AMPK-alpha1
# T2 construct: gene PRKAA1
# AMPK-alpha2 = tested on: T3, AMPK-alpha2
# T3 construct: gene PRKAA2
# ANKK1 = tested on: ANKK1
# ARK5 = tested on: T4, ARK5
# T4 construct: gene NUAK1
# ASK1 = tested on: T5, ASK1
# T5 construct: gene MAP3K5
# 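Also: KINOMEscan kinase panel screen.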
SMILES,%Inh (AAK1) [%],%Inh (ABL1-nonphosphorylated) [%],%Inh (ABL1-phosphorylated) [%],%Inh (ABL2) [%],%Inh (ACVR1B) [%],%Inh (ACVR1) [%],%Inh (ACVR2A) [%],%Inh (ACVR2B) [%],%Inh (ACVRL1) [%],%Inh (ADCK3) [%],%Inh (ADCK4) [%],%Inh (AKT1) [%],%Inh (AKT2) [%],%Inh (AKT3) [%],%Inh (ALK) [%],%Inh (AMPK-alpha1) [%],%Inh (AMPK-alpha2) [%],%Inh (ANKK1) [%],%Inh (ARK5) [%],%Inh (ASK1) [%]
C[C@@H]1CCN(C(=O)N2CCCC2)C[C@@H]1N(C)c1ncnc2[nH]ccc12,31,51,9,0,1,0,3,0,0,7,0,0,3,0,0,66,77,0,16,0
COc1cccc(CNC(=O)NC2CCN(c3ccnc(Nc4cc(OC)c(OC)c(OC)c4)n3)C2)c1 (centres unmarked) [GSK1379765],54,0,0,20,0,0,0,14,0,24,92.3,0,17,0,72,0,2,42,45,7
C[C@@H](Oc1cc(-n2cnc3cc(-c4ccncc4)ccc32)sc1C(N)=O)c1ccccc1Cl [GSK479719],61,0,25,22,0,10,0,0,0,12,9,0,6,0,31,5,17,0,75,4
CCN1CCN(CCCC(=O)Nc2n[nH]c3nc(-c4ccc(O)cc4)c(Br)cc23)CC1 [SB-731579],0,64,31,100,0,78,0,2,63,0,16,0,0,0,0,0,0,0,5,0
NC(=O)Nc1sc(-c2ccc(F)cc2)cc1C(N)=O [GW789449],60,49,0,3,5,0,31,28,0,5,7,0,0,0,52,25,15,86,0,26
COc1cc2nccc(Nc3ccc(Oc4ccccc4)cc3)c2cc1OC.Cl [GI261656],6,89,14,16,0,0,0,0,0,5,40,0,0,0,4,0,0,0,7,0
C[C@@H]1CNc2c(sc3ccc4nc(-c5ccc(O)cc5)ccc4c23)C(=O)N1,29,48,10,3,22,11,8,52,45,0,10,0,0,0,16,30,0,0,0,91
CN1CCN(CCNc2nc3cc(Oc4ccc(NC(=O)Nc5cc(C(F)(F)F)ccc5F)cc4)ccc3[nH]2)CC1.Cl.Cl [GW768504],0,51,23,0,0,0,0,0,0,0,22,4,0,0,0,9,11,0,29,0
Cn1ccc2ncnc(Oc3ccc(NC(=O)Nc4ccnc(C(F)(F)F)c4)c(Cl)c3)c21,18,68,10,5,0,11,4,13,63,0,4,7,0,0,0,0,0,0,2,0
N#Cc1cccc(C(=O)NC2CCN(c3ccnc(Nc4ccc(F)cc4)n3)C2)c1 (centres unmarked) [GSK1379708],0,0,0,4,0,31,0,0,0,0,20,0,0,0,26,16,0,0,0,0
